Laboratory results published in PubChem BioAssay AID504467 (National Center for Advancing Translational Sciences (NCATS), 2011).
The whole screen tested about 330,000 compounds, of which about 7,700 (2.3%) were called active. Another 26% or so got no clear call; they are omitted. Calls follow the shape of the dose curve; as a rule, active = well fitted inhibition curve with a large enough effect; inconclusive = small, poorly fitted or top-dose-only effect, or effect the other way; inactive = flat fitted curve, though single readings scatter. What follows is part of a selection rich in actives, with near analogues and random picks from the rest.

experiment: qHTS screen for small molecules that inhibit ELG1-dependent DNA repair in human embryonic kidney (HEK293T) cells expressing luciferase-tagged ELG1; details: HEK293T ELG1-luciferase reporter, luminescence, 16 h, DNA damage induced by 5-fluorouridine; series mostly up to 46.1 µM; activity change, negative = inhibition: at the top concentration; also: nearly all actives have a fitted effect of over 55% in size
How it was run: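 Overnight (16 hr) co-exposure of 2,000 cells/well to 5-fluorouridine and compound at 37 °C preceded detection. Luciferase was quantified via ONE-Glo luminescence; loss of signal denotes inhibition.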
% is scaled to controls: 0 for no effect and ±100 for the full control effect; potency is read from the fitted curve at half-maximal effect.

Row | SMILES | activity change, negative = inhibition | Potency
1 | Cc1cn(COC/C=C/c2ccccc2)c(=O)[nH]c1=O | 9.83% (inactive) | –
2 | CC(C)(C)OC(=O)C[C@H]1C/C=C\C[C@@H](CC(=O)N[C@H](CO)Cc2ccccc2)C(=O)NC[C@@H](c2ccccc2)OC1=O | -14.6% (inactive) | –
3 | OC(CNCCc1ccc(Cl)cc1Cl)COc1ccccc1 (centres undefined) | -0.165% (inactive) | –
4 | CCCCn1nc(C(=O)OCC(=O)Nc2sccc2C(N)=O)c2ccccc2c1=O | 10.7% (inactive) | –
5 | CC(NCC(=O)Nc1cc(Cl)cc(Cl)c1)c1ccccc1 (centres undefined) | -8.28% (inactive) | –
6 | COc1cc(NC(=O)C2=CC(c3ccc(C)cc3)=NS(=O)(=O)N2C)cc(OC)c1OC | – | 13 µM (active)
7 | COc1cccc(CNC(=O)C2CCCN(c3ncnc4c3nc3n4CCCCC3)C2)c1 (centres undefined) | – | 18.3 µM (active)
8 | COc1cc(/C=C2\CCCc3c2nc2ccccc2c3C(=O)O)cc(Cl)c1O | 5.73% (inactive) | –
9 | COCC(C)n1c(SCC(=O)NC2CCCCC2C)nc2ccccc2c1=O (centres undefined) | -8.42% (inactive) | –
10 | Cc1c(Cl)c([N+](=O)[O-])nn1CCCC(=O)Nc1cc(Cl)ccc1Cl | 1.54% (inactive) | –
11 | CC1=Nn2c(nnc2-c2ccccc2)SC1 | 8.64% (inactive) | –
12 | CCC(C)(C)n1nnnc1C(c1ccccc1OC)N1CCSCC1 (centres undefined) | 0.736% (inactive) | –
13 | COc1ccc(CN2C(CC(=O)Nc3cccnc3)c3ccc(C(F)(F)F)cc3S2(=O)=O)cc1 (centres undefined) | -8.14% (inactive) | –
14 | COc1ccc(Nc2ncnc3sc(-c4ccccc4)cc23)c(OC)c1 | -10.3% (inactive) | –
15 | CSc1ncc(C(=O)Nc2ccc(C)cc2C)c(C)n1 | 6.34% (inactive) | –
16 | O=C(CN1CCCCCC1)Nc1ccc(S(=O)(=O)N2CCCCC2)cc1 | 0.957% (inactive) | –
17 | COc1ccc(CCn2c(-c3ccco3)nc3nc4ccccc4nc32)cc1OC | – | 4.61 µM (active)
18 | COc1cc(S(=O)(=O)N2CCN=C2c2ccccc2)ccc1Cl | 12.4% (inactive) | –
19 | Cc1ccc(C(=O)OCC(=O)Nc2ccc(Cl)cn2)cc1S(=O)(=O)N1CCOCC1 | 11.3% (inactive) | –
20 | Cc1ccc(F)cc1NC(=O)CSCc1c(C)noc1C | 23.3% (inactive) | –
21 | CCN(CC(=O)NCCc1ccccc1)S(=O)(=O)c1ccc(C)cc1 | -15.1% (inactive) | –
22 | CN(CC(=O)Nc1c(Cl)cccc1Cl)C(=O)CC1OC(=O)c2ccccc21 (centres undefined) | 10.4% (inactive) | –
23 | CCOc1ccc(NC(=O)c2cc(C)nc3ccccc23)cc1 | -8.94% (inactive) | –
24 | Oc1ccc(/C=N/Nc2nc(-c3ccccc3F)nc3ccccc23)c(O)c1 | – | 14.6 µM (active)
25 | COc1ccc(OC)c(S(=O)(=O)Nc2c(C)nn(C)c2C)c1 | -6.93% (inactive) | –

Row | SMILES | activity change, negative = inhibition | Potency
26 | COc1ccc(-n2cnnc2SCC(=O)Nc2cccc(S(N)(=O)=O)c2)cc1 | -5.02% (inactive) | –
27 | O=C(NCCc1ccccn1)c1cc(-c2ccc(Cl)cc2)nc2ccccc12 | – | 23.1 µM (active)
28 | CC1(c2ccccc2)NC(=O)N(CC(=O)N2CC(=O)Nc3ccccc32)C1=O (centres undefined) | 24.4% (inactive) | –
29 | O=C(N/N=C/c1cc(Cl)cc([N+](=O)[O-])c1O)C(O)(c1ccccc1)c1ccccc1 | – | 16.4 µM (active)
30 | CCCCCN(C(=O)CCC(=O)OCCOc1ccc(OC)cc1)c1c(N)n(CCCC)c(=O)[nH]c1=O | -22.2% (inactive) | –
31 | COc1ccc(Cl)cc1NC(=O)CN(C)CC(=O)Nc1ccc2c(c1)OCO2 | -25.5% (inactive) | –
32 | CCCCOc1ccc(C(=O)NN2CCN(C)CC2)cc1 | 17.4% (inactive) | –
33 | Cc1ccc(NC(=S)NCCN2CCOCC2)cc1 | 2.53% (inactive) | –
34 | COc1ccc(NC(=O)C(CC(C)C)NC(=O)C2CCC(C)CC2)cc1 (centres undefined) | 16.9% (inactive) | –
35 | Cc1ccc(NS(=O)(=O)c2ccc(F)cc2)nc1 | -1.5% (inactive) | –
36 | COc1ccc2[nH]c(=O)c(CN(Cc3nnnn3CCc3ccccc3)CC3CCCO3)cc2c1 (centres undefined) | -2.53% (inactive) | –
37 | Cc1ccc(-c2csc(N3CCN(c4cc5c(cc4Cl)nc(-c4ccncc4)n5CCOCCO)CC3)n2)cc1 | -27.4% (inactive) | –
38 | CCCN1C2CCCC1CC(NC(=O)c1cccc(OC)c1)C2 (centres undefined) | -8.9% (inactive) | –
39 | COc1cccc(/C=C2\Sc3ccc(C(=O)NCC4CCCO4)cc3N(C)C2=O)c1 (centres undefined) | – | 20.6 µM (active)
40 | CN1CCN(CCC(=O)N/N=C/C=C2\N(C)c3ccccc3C2(C)C)CC1 | 10.6% (inactive) | –
41 | CC[C@]12c3[nH]c4ccc(Cl)cc4c3CCN1C(=O)[C@@H](CC(=O)NCCCOC)C[C@@H]2C(=O)N1CCN(C(=O)C2CC2)CC1 | -3.04% (inactive) | –
42 | CC(C)(O)C#Cc1ccc(CN2CCC(CO)(CCc3ccccc3)CC2)cc1 | -8.27% (inactive) | –
43 | O=C(CSc1nc2ccccc2c(=O)[nH]1)Nc1nc(-c2ccc(Br)cc2)cs1 | 0% (inactive) | –
44 | CC(C)Oc1ccc(S(=O)(=O)N2CCOCC2)cc1NC(=O)C1CSC2(C)CCC(=O)N12 (centres undefined) | -16.4% (inactive) | –
45 | O=C(NN=Cc1ccc(N2CCOCC2)cc1)c1cc2ccccc2cc1O | 0% (inactive) | –
46 | COc1ccc(S(=O)(=O)N2CCOCC2)cc1NC(=O)CSc1cc(C)ccc1C | -11.9% (inactive) | –
47 | COC(=O)Cc1ccc(OC(=O)C2CCN(S(=O)(=O)c3ccc(OC)c(OC)c3)CC2)cc1 | 22.6% (inactive) | –
48 | O=C(c1cc(=O)c2ccccc2o1)N1CCN(c2ccccc2)CC1 | -2.94% (inactive) | –
49 | O=C(c1cc(C(=O)N2CCN(c3ccc(F)cc3)CC2)cc([N+](=O)[O-])c1)N1CCN(c2ccc(F)cc2)CC1 | – | 11.2 µM (active)
50 | COc1ccc(CCNC(=O)COC(=O)c2cc(=O)c3ccccc3o2)cc1 | 10.5% (inactive) | –

Row | SMILES | activity change, negative = inhibition | Potency
51 | COc1ccc(C(=O)OCC(=O)c2ccc(C)c(S(=O)(=O)N3CCOCC3)c2)cc1OC | – | 10.3 µM (active)
52 | COc1ccccc1N1CCN(S(=O)(=O)CCNC(=O)c2ccc(OC(C)C)cc2)CC1 | – | 13 µM (active)
53 | COc1cc(/C=N\NC(=O)CNC(=O)c2cccc([N+](=O)[O-])c2)ccc1O | -5.46% (inactive) | –
54 | CCOC(=O)C1=C(c2ccc(OC)cc2)C(=O)c2ccccc2C1=O | – | 2.91 µM (active)
55 | CS(=O)(=O)c1ccc(Cl)c(NC(=O)COC(=O)c2cccc(S(=O)(=O)N3CCCC3)c2)c1 | -2.83% (inactive) | –
56 | COc1ccc(C2(C)ON(c3ccccc3C(F)(F)F)C2=O)cc1 (centres undefined) | -20.7% (inactive) | –
57 | O=C(NCc1ccccc1)c1ccc(S(=O)(=O)Nc2cccc(C(F)(F)F)c2)cc1 | – | 13 µM (active)
58 | CC(=O)NCC(=O)N1CCCC(C(=O)c2ccc3c4c(cccc24)CC3)C1 (centres undefined) | -5.67% (inactive) | –
59 | Cc1cccc(OCC(=O)NC(=S)Nc2ccccc2N2CCOCC2)c1 | -5.56% (inactive) | –
60 | C=CCC[C@@H](Cc1ccc(F)cc1)C(=O)OC[C@H](Cc1c[nH]c2ccccc12)NC(=O)[C@@H](CC=C)CC(=O)N(CCO)Cc1ccccc1 | – | 20.6 µM (active)
61 | Cc1ccc(CN2CC(C(=O)N3CCN(S(=O)(=O)c4ccccc4)CC3)CC2=O)cc1 (centres undefined) | 3.98% (inactive) | –
62 | Cc1ccc(NC(=O)CN(C)C(=O)c2cccc(S(=O)(=O)N3CCCC3)c2)cc1 | 7.43% (inactive) | –
63 | CCC1Nc2ncnc(N3CCN(c4ccccc4)CC3)c2N(Cc2ccc(Cl)cc2)C1=O (centres undefined) | -0.364% (inactive) | –
64 | O=C(NCC1(N2CCCCC2)CCCCC1)c1ccc(NS(=O)(=O)c2ccc(F)cc2)cc1 | -5.29% (inactive) | –
65 | Nc1ccc(Oc2ccc(Cl)cc2)cc1 | 0.524% (inactive) | –
66 | Cc1ccccc1CN1CCC(C(=O)Nc2ccc(Oc3cccnc3)cc2)CC1 | -15% (inactive) | –
67 | Cc1cc(NC(=O)CCN2CCN(Cc3ccccc3)CC2)ccc1Br | -19.6% (inactive) | –
68 | CCc1nn(CC(=O)N2CCN(c3cc(C)ccc3C)CC2)c(=O)c2cc3occc3n12 | 9.86% (inactive) | –
69 | COC(=O)c1cc(NC(=O)c2cc(C(C)(C)C)nn2Cc2cccc(C)c2)ccc1N1CCOCC1 | – | 16.4 µM (active)
70 | CCN(C(=O)CSc1nc2ccccc2n1CC)C1CCS(=O)(=O)C1 (centres undefined) | 5.4% (inactive) | –
71 | Cc1nc(/N=C(\N)NC(=O)NC2CCCCC2)nc2ccccc12 | – | 9.2 µM (active)
72 | O=C(CSc1nnc(-c2cccs2)n1-c1ccccc1)NCc1ccco1 | -7.53% (inactive) | –
73 | Cn1c(=O)c2c(ncn2CCc2ccccc2)n(C)c1=O | 8.66% (inactive) | –
74 | COc1ccc(/C=C/C(=O)OCC(=O)NC2CCCCCC2)cc1OC | -9.56% (inactive) | –
75 | Cc1nc(C(=O)Nc2ccc(Cl)cc2)sc1C1(C)CC(c2ccccc2)=NO1 (centres undefined) | – | 18.3 µM (active)

Row | SMILES | activity change, negative = inhibition | Potency
76 | Cc1cccc(NS(=O)(=O)c2ccc(C)c(C(=O)NCc3cccnc3)c2)c1 | -4.62% (inactive) | –
77 | Cc1ccc(C)c(N2CCN(C(=O)CCc3nc4ccccc4[nH]3)CC2)c1 | -4.67% (inactive) | –
78 | CCN(C(=O)COC(=O)c1c(NC(C)=O)sc(C)c1C)C1CCS(=O)(=O)C1 (centres undefined) | -2.68% (inactive) | –
79 | Cc1ccc(NC(=O)C2CCN(S(=O)(=O)c3ccc4c(c3)NC(=O)CO4)CC2)cc1C | -9.24% (inactive) | –
80 | Cc1ccc(Cn2cc(C(=O)NN)c(=O)c3ccc(F)cc32)cc1 | -19.1% (inactive) | –
81 | CCN(CC)c1ccc(NC(=O)C2CCC(CNc3c(N4CCCC4)c(=O)c3=O)CC2)c(C)c1 (centres undefined) | -13.2% (inactive) | –
82 | CCOc1ccc(-n2c(O)c(/C=N/Nc3nc(C)cc(C)n3)c3ccccc3c2=O)cc1 | – | 14.6 µM (active)
83 | CC(C)(CNC(=O)Cc1ccc(Cl)cc1Cl)N1CCOCC1 | 3.16% (inactive) | –
84 | CCc1ccc(N(CC)c2ncnc3nc[nH]c23)cc1 | – | 4.11 µM (active)
85 | CCOC(=O)c1nc(Nc2ccc(C(=O)OC)cc2)c2ccccc2n1 | – | 4.11 µM (active)
86 | CCS(=O)(=O)N1CCC(N2CCN(c3ccccc3)CC2)CC1 | 1.12% (inactive) | –
87 | CC(=O)Nc1cccc(Nc2nc(-c3cccs3)nc3ccccc23)c1 | – | 16.4 µM (active)
88 | O=C(CSc1c2c(nc3ccc(Cl)cc13)CCCC2)NCc1ccco1 | -16.2% (inactive) | –
89 | Cc1ccccc1Cn1c(=O)[nH]c2ccccc21 | -14.6% (inactive) | –
90 | CCN(CC(=O)Nc1cccc(S(=O)(=O)N2CCCCC2)c1)Cc1ccccc1 | -1.55% (inactive) | –
91 | Cc1ccccc1NC(=S)NC(=O)Cc1ccc(Cl)cc1 | 1.58% (inactive) | –
92 | CCc1ccc(S(=O)(=O)N/N=C\c2ccc([N+](=O)[O-])o2)cc1 | 0.784% (inactive) | –
93 | COc1ccc(NS(=O)(=O)c2ccc(C)c(C(=O)NCC(c3cccs3)N3CCOCC3)c2)cc1 (centres undefined) | 8.71% (inactive) | –
94 | O=C(CSc1nc2ccccc2s1)Nc1ccc(C(=O)O)cc1 | 6.52% (inactive) | –
95 | CCOc1ccccc1NC(=O)c1cc(S(=O)(=O)N2CCC3(CC2)OCCO3)ccc1F | -3.11% (inactive) | –
96 | CCc1cccc(NC(=O)CCC(=O)O)c1 | 4.12% (inactive) | –
97 | COc1cc(OC)cc(-c2nnc(SCC(=O)Nc3ccc(C(=O)O)cc3)s2)c1 | -2.89% (inactive) | –
98 | O=C(Nc1ccc(Cl)cc1)OCc1cc(-c2ccccc2)on1 | 4.31% (inactive) | –
99 | COc1ccc(CCN2CNc3c(c(=O)n(C)c(=O)n3C)C2)cc1OC | -11% (inactive) | –
